14-3-3g Raf: alters human 14-3-3 gamma binding to Raf peptide; P61981; FP, 14-3-3gamma / TMR-pS259-Raf peptide binding; inhibition, % at 40 µM; 160,000 compounds, 0.19% hits; AID 422; in the data active = inhibition above about 30%
Target sequence (P61981 whole entry, looked up): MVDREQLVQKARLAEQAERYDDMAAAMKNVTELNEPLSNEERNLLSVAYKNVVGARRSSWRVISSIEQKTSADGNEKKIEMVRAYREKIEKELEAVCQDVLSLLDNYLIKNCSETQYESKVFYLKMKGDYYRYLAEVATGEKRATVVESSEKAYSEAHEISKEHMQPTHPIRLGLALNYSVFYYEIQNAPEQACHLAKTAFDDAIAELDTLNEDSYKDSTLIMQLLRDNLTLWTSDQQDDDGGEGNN
Hits are given with their value; – = inactive; ! = repeats disagree. The sample as a whole holds a higher share of hits than the screen did.

SMILES	14-3-3g Raf
CC1CN(C2CCN(Cc3cccnc3)CC2)CC(C)O1 (stereo unspecified)	–
CCn1c(CSc2nc3ccccc3n2C)nc2ccccc21	–
COc1cccc(N=C2SC(C(=O)Nc3ccc(OC(F)(F)Cl)cc3)CC(=O)N2C)c1 (stereo unspecified)	–
O=C(CN(Cc1ccccc1)S(=O)(=O)c1ccc(Br)cc1)Nc1cccc(Cl)c1	–
CCOC(=O)C1=C(C)NC(C)=C(C(=O)OC)C1c1cccc([N+](=O)[O-])c1 (stereo unspecified)	–
C=CCSc1nnc2c(n1)OC(c1ccc([N+](=O)[O-])cc1)Nc1ccccc1-2 (stereo unspecified)	–
COc1ccc2c(c1)C=CC1(O2)N(C)c2ccccc2C1(C)C (stereo unspecified)	–
COCCNC(=O)c1c[nH]c2ccc(S(=O)(=O)N(C)c3ccc(F)cc3)cc2c1=O	–
CC(=O)Oc1c(-c2ccccc2)c2nc3ccccc3nc2c2ccccc12	33.1
CCCCNC(=O)C1CCC(=O)N1C1CCCC1 (stereo unspecified)	–
CCC1CCCCN1CCNS(=O)(=O)c1ccc2c(c1)CCN2C(=O)C1CCC1 (stereo unspecified)	52
CCOc1ccc(-c2n[nH]c3c2C(c2ccccc2)N(c2ccc(Br)cc2)C3=O)cc1 (stereo unspecified)	134.1
O=C1c2ccc(N3Cc4ccccc4C3)cc2C(=O)N1c1ccccc1	–
COc1ccc(NC(=O)c2ccc(N3CC4CC(C3)c3cccc(=O)n3C4)c(NC(=O)c3cc4ccccc4oc3=O)c2)cc1OC (stereo unspecified)	–
Cc1ccc(NC(=O)C2c3ccccc3C(=O)N(C)C2c2cn(C)c3ccccc23)c(Br)c1 (stereo unspecified)	–
O=C(O)c1c[nH]c2ccc(S(=O)(=O)N3CCCCC3c3cccnc3)cc2c1=O (stereo unspecified)	57
CC1CCN(C(=O)CSc2nc3c([nH]c4ccccc43)c(=O)n2-c2cccc(Cl)c2)CC1	–
O=C1CC(c2cccc3ccccc23)Sc2nc(C34CC5CC(CC(C5)C3)C4)nn21 (stereo unspecified)	–
Cc1cccc(N2CCN(C(=O)CCCC(=O)O)CC2)c1C	–
Cc1ccc(C)c(N2CCN(C(=O)CCn3c(=O)[nH]c4ccsc4c3=O)CC2)c1	–
C=COCCN1CCOCC1	–
CCC(C)OC(=O)C1=C(C)NC2=C(C(=O)CC(c3ccccc3)C2)C1c1cccc2ccccc12 (stereo unspecified)	–
Cc1ccc(C)c(Nc2cc(C(=O)NCc3ccccn3)c3ccccc3n2)c1	–
CCCCCC(=O)N1c2ccccc2NC2=C(C(=O)CC(c3ccc(F)cc3)C2)C1c1cccs1 (stereo unspecified)	–
NC(=O)CN1CCOCCOCCN(CC(N)=O)CCOCC1	–
SMILES	14-3-3g Raf
N#Cc1cc2c(nc1SCC(=O)Nc1cnc3ccccc3c1)CCCCC2	–
Cc1ccc(N(C)S(=O)(=O)c2ccc3[nH]cc(C(=O)NCc4ccccn4)c(=O)c3c2)cc1C	–
OC(CCl)Cn1c2ccccc2c2ccccc21 (stereo unspecified)	–
O=C(CSc1nc2c(c(=O)n1-c1ccc(Br)cc1)SCC2)N1CCC(Cc2ccccc2)CC1	–
COc1ccc(N=Cc2cc(Cl)cc([N+](=O)[O-])c2O)cc1Cl	–
CC1(O)N(c2ccc(Cl)cc2)C(=O)OC12CCCCC2 (stereo unspecified)	–
COc1ccc(Nc2cc(C)nc3c(C)cccc23)cc1	–
O=C(O)c1cccc(NC2=C(N3CCCC3)C(=O)c3ccccc3C2=O)c1	–
COc1cc(OC)c(C2C=C(c3ccc(Cl)cc3)Nc3nnnn32)cc1OC (stereo unspecified)	–
OCCN1CCOCCN(CCO)CCN(CCO)CC1	147.0!
COc1ccc(N=Cc2cc([N+](=O)[O-])cc(Br)c2O)cc1OC	–
CS(=O)(=O)N(CC(=O)NCc1ccco1)c1ccc(Oc2ccccc2)cc1	–
Cc1cc(C=Nc2ccc(-c3nc4ccccc4o3)c(O)c2)c(O)c([N+](=O)[O-])c1	–
CNc1c(C(=O)O)ccc2c1C(=O)c1ccccc1C2=O	–
CSc1nnc2c(n1)OC(C1CC=C(C)CC1)Nc1ccccc1-2 (stereo unspecified)	36.8!
O=C(NCc1ccccn1)c1cc(Nc2cccc(C(F)(F)F)c2)nc2ccccc12	152.4
CCC(C)NC(=O)c1cc(C)on1 (stereo unspecified)	–
C=CCc1cccc(/C=N/c2ncn[nH]2)c1O	–
CCOc1ccc(N=C2SC(C(=O)Nc3ccc(Br)cc3)CC(=O)N2Cc2ccccc2)cc1 (stereo unspecified)	–
CC(=O)Nc1ccccc1C(=O)C(=O)Nc1ccc(C(=O)N2CCC(C)CC2)cc1	–
CCSc1nnc2c(n1)OC(c1cccc(C)n1)Nc1ccccc1-2 (stereo unspecified)	–
O=C(O)Cn1c2ccccc2c2nn3cc(-c4ccccc4)nc3nc21	118.8
O=c1nc2sc3[nH]c(=O)sc3cc-2s1	150
Cc1ccc(CNC(=O)c2ccc(CNS(=O)(=O)c3ccc(C)cc3)cc2)cc1	–
COc1cc(Cl)c(C2Oc3ccccc3C3CC(c4cccs4)=NN32)cc1OC (stereo unspecified)	–
